The target of test [1] is Ribosomal protein S6 kinase alpha-6 (Homo sapiens) (UniProt Q9UK32). The note with it: at 1 µM.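 Also: each value is a mean inhibition of RSK4 from a GSK PKIS panel screen.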
The target of test [2] is T1, Serine/threonine-protein kinase Sgk1 (Homo sapiens) (UniProt O00141).
T1 sequence (whole entry): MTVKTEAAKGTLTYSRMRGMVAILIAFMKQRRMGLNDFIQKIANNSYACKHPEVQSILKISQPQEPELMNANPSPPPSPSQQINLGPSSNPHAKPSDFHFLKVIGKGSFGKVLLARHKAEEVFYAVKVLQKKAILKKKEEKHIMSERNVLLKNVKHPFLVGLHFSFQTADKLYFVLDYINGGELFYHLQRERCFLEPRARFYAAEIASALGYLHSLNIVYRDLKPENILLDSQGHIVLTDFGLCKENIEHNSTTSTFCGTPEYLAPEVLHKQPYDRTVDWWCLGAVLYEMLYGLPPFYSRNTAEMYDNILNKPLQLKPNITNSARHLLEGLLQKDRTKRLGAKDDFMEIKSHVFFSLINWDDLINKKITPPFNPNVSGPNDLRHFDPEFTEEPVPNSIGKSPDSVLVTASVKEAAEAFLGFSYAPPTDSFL
Conditions: at 0.1 µM.

Test [3] deals with T1, Serine/threonine-protein kinase Sgk1 (Homo sapiens). The note with it: at 1 µM.
The target in test [4] is T2, Serine/threonine-protein kinase Sgk2 (Homo sapiens) (UniProt Q9HBY8).
T2 sequence (whole entry): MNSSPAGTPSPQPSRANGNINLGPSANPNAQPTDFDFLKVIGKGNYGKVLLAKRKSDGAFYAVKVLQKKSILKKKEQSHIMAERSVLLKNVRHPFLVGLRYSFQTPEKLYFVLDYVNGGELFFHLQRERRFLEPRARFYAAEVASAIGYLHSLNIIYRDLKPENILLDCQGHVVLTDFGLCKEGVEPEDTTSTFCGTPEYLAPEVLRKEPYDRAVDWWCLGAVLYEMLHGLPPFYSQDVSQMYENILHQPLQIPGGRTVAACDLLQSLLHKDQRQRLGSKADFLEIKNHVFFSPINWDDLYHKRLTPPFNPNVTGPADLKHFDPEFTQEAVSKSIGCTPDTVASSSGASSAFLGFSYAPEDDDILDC
Conditions: at 0.1 µM.

The target of test [5] is T2, Serine/threonine-protein kinase Sgk2 (Homo sapiens). The note with it: at 1 µM.
For test [6], the target named is T3, Serine/threonine-protein kinase Sgk3 (Homo sapiens) (UniProt Q96BR1).
T3 sequence (whole entry): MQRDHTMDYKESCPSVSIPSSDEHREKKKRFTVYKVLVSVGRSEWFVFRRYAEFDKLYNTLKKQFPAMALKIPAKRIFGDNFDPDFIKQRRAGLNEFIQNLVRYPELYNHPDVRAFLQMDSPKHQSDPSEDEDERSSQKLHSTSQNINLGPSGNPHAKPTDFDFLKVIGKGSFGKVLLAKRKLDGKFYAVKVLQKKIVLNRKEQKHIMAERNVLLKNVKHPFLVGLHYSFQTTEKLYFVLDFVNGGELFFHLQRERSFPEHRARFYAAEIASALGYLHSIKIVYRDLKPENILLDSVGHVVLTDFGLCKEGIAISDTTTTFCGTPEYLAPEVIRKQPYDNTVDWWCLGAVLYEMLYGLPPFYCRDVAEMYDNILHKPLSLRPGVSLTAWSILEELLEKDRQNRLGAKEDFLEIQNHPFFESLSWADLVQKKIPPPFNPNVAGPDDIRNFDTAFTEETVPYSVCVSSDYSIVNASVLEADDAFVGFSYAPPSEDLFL
The note with it: at 0.1 µM.

Test [7] deals with T3, Serine/threonine-protein kinase Sgk3 (Homo sapiens). Conditions: at 1 µM.
The target of test [8] is 5'-AMP-activated protein kinase catalytic subunit alpha-1 (Homo sapiens) (UniProt Q13131). Conditions: at 0.1 µM.
Test [9] shares this target. The note with it: at 1 µM.
Test [10] addresses 5'-AMP-activated protein kinase catalytic subunit alpha-2 (Homo sapiens) (UniProt P54646). Conditions: at 0.1 µM.
Test [11] shares this target. The note with it: at 1 µM.
Test [12] addresses T4, NUAK family SNF1-like kinase 1 (Homo sapiens) (UniProt O60285).
T4 sequence (whole entry): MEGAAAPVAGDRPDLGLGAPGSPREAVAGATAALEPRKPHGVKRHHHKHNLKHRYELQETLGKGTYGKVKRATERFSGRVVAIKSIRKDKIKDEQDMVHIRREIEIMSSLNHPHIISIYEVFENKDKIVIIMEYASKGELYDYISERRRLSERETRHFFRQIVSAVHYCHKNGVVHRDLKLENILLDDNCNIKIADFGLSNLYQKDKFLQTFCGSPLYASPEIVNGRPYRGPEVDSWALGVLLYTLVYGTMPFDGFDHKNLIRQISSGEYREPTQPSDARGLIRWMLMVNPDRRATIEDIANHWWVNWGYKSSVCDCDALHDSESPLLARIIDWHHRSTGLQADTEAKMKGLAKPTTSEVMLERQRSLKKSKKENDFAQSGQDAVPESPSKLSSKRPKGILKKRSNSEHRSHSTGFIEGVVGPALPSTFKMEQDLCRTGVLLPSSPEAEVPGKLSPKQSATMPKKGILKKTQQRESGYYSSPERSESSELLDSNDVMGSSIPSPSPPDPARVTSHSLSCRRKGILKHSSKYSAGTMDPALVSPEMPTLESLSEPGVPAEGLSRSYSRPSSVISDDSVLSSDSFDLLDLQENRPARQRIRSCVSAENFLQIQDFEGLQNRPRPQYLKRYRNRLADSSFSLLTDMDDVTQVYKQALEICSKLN
Conditions: at 0.1 µM.

Test [13] addresses T4, NUAK family SNF1-like kinase 1 (Homo sapiens). Conditions: at 1 µM.
The target of test [14] is T5, Serine/threonine-protein kinase BRSK1 (Homo sapiens) (UniProt Q8TDC3).
T5 sequence (whole entry): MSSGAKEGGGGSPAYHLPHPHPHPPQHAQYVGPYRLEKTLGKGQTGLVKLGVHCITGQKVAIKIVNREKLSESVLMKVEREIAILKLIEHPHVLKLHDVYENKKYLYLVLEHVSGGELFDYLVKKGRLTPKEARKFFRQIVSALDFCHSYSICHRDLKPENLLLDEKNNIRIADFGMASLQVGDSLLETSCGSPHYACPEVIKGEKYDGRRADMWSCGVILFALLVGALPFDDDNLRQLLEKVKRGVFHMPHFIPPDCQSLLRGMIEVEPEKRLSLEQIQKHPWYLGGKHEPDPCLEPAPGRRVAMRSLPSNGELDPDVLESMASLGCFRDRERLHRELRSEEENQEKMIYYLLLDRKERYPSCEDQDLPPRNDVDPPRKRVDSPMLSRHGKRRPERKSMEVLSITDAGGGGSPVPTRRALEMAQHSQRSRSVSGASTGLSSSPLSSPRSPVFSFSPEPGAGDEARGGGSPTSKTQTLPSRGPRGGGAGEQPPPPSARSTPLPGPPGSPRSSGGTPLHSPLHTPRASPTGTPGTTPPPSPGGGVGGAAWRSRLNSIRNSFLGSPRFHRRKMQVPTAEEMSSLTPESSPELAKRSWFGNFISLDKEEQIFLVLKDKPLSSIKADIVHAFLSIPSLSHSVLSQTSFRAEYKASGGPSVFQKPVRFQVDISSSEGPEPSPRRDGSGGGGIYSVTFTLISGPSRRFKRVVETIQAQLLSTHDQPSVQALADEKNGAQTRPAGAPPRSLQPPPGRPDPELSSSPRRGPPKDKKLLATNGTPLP
The note with it: at 0.1 µM.

The target of test [15] is T5, Serine/threonine-protein kinase BRSK1 (Homo sapiens). Conditions: at 1 µM.
For test [16], the target named is T6, Serine/threonine-protein kinase BRSK2 (Homo sapiens) (UniProt Q8IWQ3).
T6 sequence (whole entry): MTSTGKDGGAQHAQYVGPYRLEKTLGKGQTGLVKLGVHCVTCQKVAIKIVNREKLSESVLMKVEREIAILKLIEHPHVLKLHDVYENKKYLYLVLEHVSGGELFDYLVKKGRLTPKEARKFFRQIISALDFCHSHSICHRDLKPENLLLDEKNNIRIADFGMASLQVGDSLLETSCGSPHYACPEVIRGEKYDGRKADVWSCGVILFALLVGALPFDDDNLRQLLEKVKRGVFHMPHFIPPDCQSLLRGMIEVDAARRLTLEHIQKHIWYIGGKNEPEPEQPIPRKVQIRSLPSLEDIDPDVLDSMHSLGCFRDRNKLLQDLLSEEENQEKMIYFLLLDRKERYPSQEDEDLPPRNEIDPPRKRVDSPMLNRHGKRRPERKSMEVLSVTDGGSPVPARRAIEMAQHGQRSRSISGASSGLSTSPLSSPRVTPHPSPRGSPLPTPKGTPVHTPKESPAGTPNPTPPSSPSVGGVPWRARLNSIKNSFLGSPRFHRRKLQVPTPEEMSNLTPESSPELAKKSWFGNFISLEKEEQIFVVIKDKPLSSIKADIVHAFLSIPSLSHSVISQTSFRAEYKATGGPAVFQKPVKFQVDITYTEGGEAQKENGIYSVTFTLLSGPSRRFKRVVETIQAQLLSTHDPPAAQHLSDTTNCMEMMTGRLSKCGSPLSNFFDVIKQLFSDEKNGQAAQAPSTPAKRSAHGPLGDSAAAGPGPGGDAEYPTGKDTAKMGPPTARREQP
Conditions: at 0.1 µM.

Test [17] concerns the target T6, Serine/threonine-protein kinase BRSK2 (Homo sapiens). The note with it: at 1 µM.
The target in test [18] is Calcium/calmodulin-dependent protein kinase type 1D (Homo sapiens) (UniProt Q8IU85). The note with it: at 0.1 µM.
Test [19] shares this target. Conditions: at 1 µM.
Test [20] has as its target Calcium/calmodulin-dependent protein kinase type II subunit alpha (Homo sapiens) (UniProt Q9UQM7). The note with it: at 0.1 µM.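 Also: reported values are averages (mean inhibition of CAMK2A).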

In general, inhibition refers to the change of the read-out against control, counted positive when it falls.

Sequence of Ribosomal protein S6 kinase alpha-6 (Homo sapiens) (Q9UK32 whole entry): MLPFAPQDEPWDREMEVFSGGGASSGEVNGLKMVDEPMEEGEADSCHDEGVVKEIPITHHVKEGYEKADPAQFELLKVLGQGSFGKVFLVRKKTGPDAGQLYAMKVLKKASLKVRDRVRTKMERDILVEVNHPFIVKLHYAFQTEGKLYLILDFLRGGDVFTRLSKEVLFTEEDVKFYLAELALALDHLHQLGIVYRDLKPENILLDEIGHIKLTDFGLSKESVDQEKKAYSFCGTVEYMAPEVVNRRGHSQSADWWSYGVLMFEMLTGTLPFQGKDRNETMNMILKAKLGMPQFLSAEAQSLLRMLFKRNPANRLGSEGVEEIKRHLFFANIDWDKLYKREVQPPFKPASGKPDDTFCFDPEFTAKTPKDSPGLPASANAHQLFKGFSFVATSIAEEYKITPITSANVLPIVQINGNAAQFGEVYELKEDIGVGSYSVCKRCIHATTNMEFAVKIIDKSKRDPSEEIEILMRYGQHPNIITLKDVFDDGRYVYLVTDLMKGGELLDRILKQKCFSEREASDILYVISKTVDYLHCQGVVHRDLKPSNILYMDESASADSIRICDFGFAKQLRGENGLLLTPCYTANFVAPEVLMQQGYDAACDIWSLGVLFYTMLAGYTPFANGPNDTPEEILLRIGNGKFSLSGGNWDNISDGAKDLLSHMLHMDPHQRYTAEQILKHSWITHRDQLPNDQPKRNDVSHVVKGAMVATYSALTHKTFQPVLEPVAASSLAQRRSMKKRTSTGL
Sequence of Calcium/calmodulin-dependent protein kinase type II subunit alpha (Homo sapiens) (Q9UQM7 whole entry): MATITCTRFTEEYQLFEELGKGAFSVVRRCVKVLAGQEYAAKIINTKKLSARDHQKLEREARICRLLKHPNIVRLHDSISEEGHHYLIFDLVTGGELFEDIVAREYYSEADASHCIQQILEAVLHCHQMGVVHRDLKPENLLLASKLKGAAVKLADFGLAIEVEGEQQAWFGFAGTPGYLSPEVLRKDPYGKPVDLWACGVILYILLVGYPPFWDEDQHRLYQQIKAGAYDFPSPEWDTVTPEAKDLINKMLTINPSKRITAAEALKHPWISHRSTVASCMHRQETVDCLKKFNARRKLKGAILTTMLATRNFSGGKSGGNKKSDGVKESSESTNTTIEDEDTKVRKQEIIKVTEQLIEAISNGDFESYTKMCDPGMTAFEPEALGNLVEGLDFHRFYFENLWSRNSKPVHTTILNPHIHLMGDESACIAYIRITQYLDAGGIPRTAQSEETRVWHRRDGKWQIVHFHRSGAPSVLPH
Sequence of Calcium/calmodulin-dependent protein kinase type 1D (Homo sapiens) (Q8IU85 whole entry, looked up): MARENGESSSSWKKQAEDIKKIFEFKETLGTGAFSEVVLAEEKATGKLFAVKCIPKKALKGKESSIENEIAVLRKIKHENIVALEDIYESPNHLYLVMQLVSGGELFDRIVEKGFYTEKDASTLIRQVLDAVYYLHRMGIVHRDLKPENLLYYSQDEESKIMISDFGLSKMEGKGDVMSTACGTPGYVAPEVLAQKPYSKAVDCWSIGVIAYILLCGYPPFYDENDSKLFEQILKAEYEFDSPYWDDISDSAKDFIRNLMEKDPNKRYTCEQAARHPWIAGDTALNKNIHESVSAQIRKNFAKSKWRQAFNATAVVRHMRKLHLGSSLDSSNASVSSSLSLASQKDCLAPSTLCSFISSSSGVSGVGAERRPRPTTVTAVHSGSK
Sequence of 5'-AMP-activated protein kinase catalytic subunit alpha-1 (Homo sapiens) (Q13131 whole entry, looked up): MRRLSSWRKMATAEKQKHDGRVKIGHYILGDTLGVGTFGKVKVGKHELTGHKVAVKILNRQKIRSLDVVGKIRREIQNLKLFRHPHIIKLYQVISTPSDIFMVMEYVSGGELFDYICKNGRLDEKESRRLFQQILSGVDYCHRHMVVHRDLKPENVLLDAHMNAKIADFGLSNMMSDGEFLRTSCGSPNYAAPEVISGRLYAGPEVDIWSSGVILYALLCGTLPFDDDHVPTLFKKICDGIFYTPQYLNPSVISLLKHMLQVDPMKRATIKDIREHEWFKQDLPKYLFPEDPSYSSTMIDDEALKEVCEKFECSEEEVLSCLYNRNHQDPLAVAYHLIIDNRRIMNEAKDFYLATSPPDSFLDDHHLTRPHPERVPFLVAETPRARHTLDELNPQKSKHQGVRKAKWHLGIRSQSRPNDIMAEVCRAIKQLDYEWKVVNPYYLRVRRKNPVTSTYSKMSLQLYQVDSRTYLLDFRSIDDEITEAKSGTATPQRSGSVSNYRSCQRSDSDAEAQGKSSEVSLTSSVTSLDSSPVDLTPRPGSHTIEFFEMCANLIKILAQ
Sequence of 5'-AMP-activated protein kinase catalytic subunit alpha-2 (Homo sapiens) (P54646 whole entry, looked up): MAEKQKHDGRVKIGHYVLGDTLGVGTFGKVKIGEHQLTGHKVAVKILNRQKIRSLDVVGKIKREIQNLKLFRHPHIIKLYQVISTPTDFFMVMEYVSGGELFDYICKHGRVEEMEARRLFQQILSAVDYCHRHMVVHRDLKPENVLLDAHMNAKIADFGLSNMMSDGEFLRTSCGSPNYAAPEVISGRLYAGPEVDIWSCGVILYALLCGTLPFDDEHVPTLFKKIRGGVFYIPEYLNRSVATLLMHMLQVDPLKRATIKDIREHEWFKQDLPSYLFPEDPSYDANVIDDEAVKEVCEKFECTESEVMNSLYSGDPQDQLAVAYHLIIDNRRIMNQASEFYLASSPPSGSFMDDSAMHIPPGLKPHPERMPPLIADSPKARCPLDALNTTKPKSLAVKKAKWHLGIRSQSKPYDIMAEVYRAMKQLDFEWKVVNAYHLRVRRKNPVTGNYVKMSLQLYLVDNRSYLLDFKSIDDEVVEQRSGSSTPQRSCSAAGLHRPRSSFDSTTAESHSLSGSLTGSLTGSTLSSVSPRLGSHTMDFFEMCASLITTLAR

For `c1ccc(Cc2nc3ccc(Nc4ncnc5ccccc45)cc3[nH]2)cc1`, the inhibition in test [1] worked out at 0.98%; in test [2], 1.05%; in [3] it was 6.43%; in [4], 1.59%; in test [5], 5.44%; in test [6], 2.24%. The inhibition in test [7] was 3.66%; in [8], 3.03%; in test [9], 4.08%; in [10] it was -0.36%; in test [11], 2.91%; in [12] it was 4.96%. Also, the inhibition was 5.29% in [13]; -0.34% in test [14]; 3.16% in test [15]; 1.93% in test [16]; 5% in test [17]; -0.7% in test [18]. For the same compound, the inhibition in test [19] was 0.04%; in test [20] it was 2.75%.

In the case of `c1ccc(Nc2ncc(-c3ccccc3)o2)cc1`, the inhibition in test [1] was 3.23%; in test [2], 2.66%; in test [3] it was 4%; in test [4] it was 2.47%; in test [5] it was 0.08%; in [6], 4.53%. Besides, the inhibition in [7] is 2.32%; in [8], 2.6%; in [9], 4.99%; in test [10], 7.1%; in test [11], 0.19%; in [12] it was -0.12%. In addition, the inhibition in test [13] was 11%; in test [14], 0.5%; in test [15], 2.07%; in test [16] it was 0.2%; in test [17] it was 3.56%; in test [18], 1.22%. For the same compound, the results for the inhibition in [19] and in test [20] were 2.94% and 2.13%, respectively.

Take `CCS(=O)(=O)c1ccc(OC)c(Nc2ncc(-c3cccc(OC)c3)o2)c1`: the inhibition in test [1] came out at 3.54%; in [2] it was 1.35%; in test [3], 2.05%; in [4], 3.12%; in [5], 5.99%; in test [6], 3.65%. In addition, the inhibition in [7] was -0.11%; in test [8], 1.32%; in [9], 1.33%; in test [10] it was -0.63%; in test [11], 4.19%; in test [12], 2.41%. The inhibition was 13.4% in [13]; 1.53% in test [14]; -0.15% in test [15]; 0.33% in test [16]; 0.66% in test [17]; 0.03% in test [18]. Moreover, the results for the inhibition in [19] and in [20] were 1.97% and 2.7%, respectively.

For the compound `COc1cc2ncn(-c3cc(OCc4ccccc4S(C)(=O)=O)c(C#N)s3)c2cc1OC`, the inhibition is 16.4% in test [1]; 2.34% in [2]; 4.47% in [3]; 2.96% in test [4]; 4.38% in test [5]; 4.43% in test [6]. The inhibition in test [7] turned out to be 4.05%; in test [8] it was 33.4%; in test [9], 74.6%; in [10], 5.84%; in test [11], 31.2%; in [12], 14.5%. Besides, the inhibition in [13] came out at 54.3%; in [14], 37.1%; in [15], 76.3%; in test [16] it was 53.7%; in test [17] it was 82.2%; in [18] it was 1.23%. The figures for the inhibition in test [19] and in test [20] were 6.21% and 6.03%, respectively.

The record behind these values is ChEMBL document CHEMBL1961873, “Compounds: GSK PKIS; Assays: Nanosyn kinase panel” (2012).
